Source: the supplement of paper PMC4894684
Structures can show the parent of a compound that is named as a salt. ± gives the standard deviation of the averaged measurements.

System: Toxoplasma gondii RH (in HFF)
Test: parasite growth relative to the screen mean (all compounds = 100%); higher = less inhibition of parasite growth
Conditions: 5 µM; 72 h; oxygen 21 %
Summary of the method: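 Parasite growth was reported relative to the screen mean. In that scale, the mean of all compounds equals 100%, and values are averaged over two screens. Compounds from 10 mM DMSO stocks were pin-transferred to 5 µM final onto confluent human foreskin fibroblasts in 96-well plates, infected within 2 h with RH β-Gal–GFP Toxoplasma (MOI 1:5) and grown 72 h at 21% O2, with parasite number read by a CPRG β-Gal assay against in-plate standard curves. Uninfected host-cell viability was checked with CellTiter-Blue.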

Row | Compound | parasite growth
1 | Cc1[nH]c(/C=C2\C(=O)Nc3ccccc32)c(C)c1CCC(=O)O | 102 ± 8.8%
2 | O=C(NCCO[N+](=O)[O-])c1cccnc1 [Nicorandil] | 109 ± 12%
3 | O=C(/C=C/c1ccc(O)c(O)c1)O[C@H](Cc1ccc(O)c(O)c1)C(=O)O [Rosmarinic acid] | 110 ± 5.5%
4 | CC(Oc1ccc(O)cc1)(P(=O)(O)O)P(=O)(O)O | 101 ± 21%
5 | CCOC(=O)c1ccc(OC(=O)CCCCCNC(=N)N)cc1 [Gabexate mesylate] | 144 ± 6.4%
6 | CCC(=O)OCN1C(=O)C=CC1=O | 124 ± 12%
7 | N[C@@H](Cc1cc(CP(=O)(O)O)cc(-c2ccccc2Cl)c1)C(=O)O | 122 ± 6.2%
8 | CC[C@H](C)C(=O)O[C@H]1CCC=C2C=C[C@H](C)[C@H](CC[C@@H]3C[C@@H](O)CC(=O)O3)[C@H]21 [Mevastatin] | 109 ± 3.3%
9 | CN(C)CCCn1cc(C2=C(c3c[nH]c4ccccc34)C(=O)NC2=O)c2ccccc21 | < 0%
10 | CC(C)N(CCC(=O)c1ccc2ccccc2c1)Cc1ccccc1 | 77.6 ± 4.8%
11 | COC(=O)c1c(-c2cc(OC)c(OC)c(OC)c2)c2ccnc(OCc3ncccn3)c2c(=O)n1Cc1ccnc(C)c1 [T 0156 hydrochloride] | 89.9 ± 14%
12 | N#Cc1c(O)c2c(-c3ccc(-c4ccccc4O)cc3)csc2[nH]c1=O | 131 ± 14%
13 | Clc1ccc2c(c1)N=C(N1CCNCC1)c1ccccc1N2 [N-Desmethylclozapine] | 59.7 ± 2.8%
14 | OC[C@H]1NC[C@@H](O)[C@@H](O)[C@@H]1O [1-Deoxymannojirimycin hydrochloride] | 141 ± 9.1%
15 | CC1(C)NC(=O)N(c2ccc([N+](=O)[O-])c(C(F)(F)F)c2)C1=O [Nilutamide] | 150 ± 36%
